Experimental data taken from ChEMBL document CHEMBL3433997, “St. Jude Leishmania screening dataset” (2016).

How the values were obtained:
Format in all cases: functional
[1] = target: Solute carrier family 2, facilitated glucose transporter member 1 (Homo sapiens) (UniProt P11166); test: ST_JUDE_LEISH: Cytotoxicity at 2uM final concentration against transgenic Leishmania Mexicana promastigotes LmGLUT1 that are glucose transport deficient and complemented with the human glucose transporter GLUT1. Activity is measured by DNA content using SYBR green in vitro
Sequence of Solute carrier family 2, facilitated glucose transporter member 1 (Homo sapiens) (P11166 whole entry): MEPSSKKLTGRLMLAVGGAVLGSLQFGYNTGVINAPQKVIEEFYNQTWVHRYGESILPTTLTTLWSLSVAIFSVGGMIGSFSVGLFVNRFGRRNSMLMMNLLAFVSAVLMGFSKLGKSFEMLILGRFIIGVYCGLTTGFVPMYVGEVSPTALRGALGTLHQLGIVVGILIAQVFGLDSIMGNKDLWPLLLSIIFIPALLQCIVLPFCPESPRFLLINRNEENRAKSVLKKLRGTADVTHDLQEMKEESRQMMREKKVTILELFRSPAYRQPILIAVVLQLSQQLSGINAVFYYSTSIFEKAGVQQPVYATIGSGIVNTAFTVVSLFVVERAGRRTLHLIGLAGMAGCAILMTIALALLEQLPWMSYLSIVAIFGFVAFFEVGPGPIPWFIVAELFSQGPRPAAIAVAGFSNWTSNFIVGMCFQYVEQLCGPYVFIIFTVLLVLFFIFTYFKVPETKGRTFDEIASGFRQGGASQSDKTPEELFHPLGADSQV

[2] = target: Hexose transporter 1 (Plasmodium falciparum) (UniProt O97467); test: ST_JUDE_LEISH: Cytotoxicity at 2uM final concentration against transgenic Leishmania Mexicana promastigotes LmPfHT that are glucose transport deficient and complemented with the Plasmodium falciparum hexose transporter. Activity is measured by DNA content using SYBR green in vitro
[3] = target: Glucose transporter (Leishmania mexicana) (UniProt O61059); test: ST_JUDE_LEISH: Cytotoxicity at 2uM final concentration against transgenic Leishmania Mexicana promastigotes LmGT2 that are glucose transport deficient and complemented with the L. Mexicana glucose transporter 2. Activity is measured by DNA content using SYBR green in vitro

SMILES | inhibition [1] | inhibition [2] | inhibition [3]
N#Cc1ccc2c(c1)CCN(CCC1CCC(NC(=O)c3ccc(-c4ccccn4)s3)CC1)CC2 (centres undefined) | 13.3% | 9.45% | 9.9%
COc1ccc(-c2ccc(NC(=O)c3cccc(C#N)c3)cc2)cc1CN1CCNCC1 | 9.28% | 5.74% | 4.28%
COc1ccc(Nc2cc(C)nc(Nc3ccc(NC(C)=O)cc3)n2)cc1 | 47% | 67.4% | 32.2%
CN1CCC(N2CCN(Cc3ccc(-c4cccc(-c5nc6cc(F)ccc6[nH]5)c4)cc3)CC2)CC1 | 2.39% | 2.13% | 2.94%
COc1cccc(Nc2nc(C)cc(Nc3cccc(C#N)c3)n2)c1 | 17.5% | 19.2% | 4.27%
COc1ccc(C2CCN(CCN3CCC(NC(=O)c4ccc(-c5cccc(C(F)(F)F)c5C(F)(F)F)cc4)CC3)CC2)c(OC)c1 | 0.36% | 1.29% | -0.58%
Cc1cccc2nc(-c3ccc(-c4cccc(NC(=O)C(C)CN5CCN(C)CC5)c4)s3)[nH]c12 (centres undefined) | 11.7% | 10.8% | 10.3%
O=C(Nc1ccc(-c2csc3nccn23)cc1)c1ccc(Cl)cc1 | 5.5% | 4.05% | -0.28%
CC(N)(Cc1ccc(O)cc1)c1nnn[nH]1 (centres undefined) | -0.06% | 1.3% | -0.23%
O=C(NC1CCC1)C1CCN(C(c2ccccc2)c2cc(F)cc(F)c2)CC1 (centres undefined) | 6.73% | 7.32% | 6.61%
COc1ccc(-c2cccc(NC(=O)c3ccc(Cl)cc3)c2)cc1CN1CCC(O)CC1 | 5.4% | 0.09% | 1.8%
COc1ccc(CC(=O)Nc2ccc(-c3cccc(-c4nc5cccc(C)c5[nH]4)c3)cc2)cc1O | 3.89% | 5.29% | 5.34%
CC(CN(C)C)C(=O)Nc1ccc(-c2ccc(-c3nc4ccccc4[nH]3)cc2)cc1 (centres undefined) | 3.03% | 3.01% | 5.36%
Cc1nc2ccc(Nc3nccc(-c4c(-c5cccc(NC(=O)c6c(F)cccc6F)c5)nn5ccccc45)n3)cc2nc1C | 2.58% | 4.37% | -1.39%
Fc1ccc(-c2csc3ncnc(Cl)c23)cc1 | -0.36% | -0.72% | -2.14%
CC1(CCCCN2CCC(c3c[nH]c4cnccc34)CC2)C(=O)Nc2cccc(Cl)c21 (centres undefined) | 0.37% | 0.54% | 1.21%
COc1ccc2nccc([C@@H](O)CN3CCC(NC(=O)c4ccc(-c5ccc(C#N)cc5)cc4)CC3)c2c1 | 1.89% | 1.64% | 3.25%
COc1ccc(NC(=O)Nc2ccc(-c3cccc(-c4nc5cccc(C)c5[nH]4)c3)cc2)cc1 | -1.37% | -1.2% | -0.2%
CC(=O)N1N=C(c2ccc(F)cc2)Sc2c1nc(C1CCCCC1)n2C(C)=O | 8.37% | 6.09% | 7.07%

SMILES | inhibition [1] | inhibition [2] | inhibition [3]
Cc1ccc2c(c1)NCC21CCN(C[C@@H](O)C2CCN(c3ccnc(Cl)c3)CC2)CC1C (some centres undefined) | 0.9% | 3.08% | 0.18%
Cc1cccc(C)c1CNc1cccc(-c2nc(C)c(C)[nH]2)c1 | 5.39% | 4.77% | 1.97%
CN(C)c1cc(NN=Cc2cc(Cl)ccc2O)nc(N(C)C)n1 | 4.76% | 4.94% | 2.54%
Cc1cccc2nc(-c3cccc(-c4ccc(NC(=O)c5ccc(=O)[nH]n5)cc4)c3)[nH]c12 | 3.76% | 3.2% | 1.44%
CCCCCCc1c(C)nc2cc(OC)ccc2c1O | 3.2% | 5.49% | 2.87%
CCN(CC)CCOc1ccc(C(O)(C#CC(O)(c2ccccc2)c2ccc(OCCN(CC)CC)cc2)c2ccccc2)cc1 (centres undefined) | -1.1% | -2.58% | 1.94%
O=C(/C=C/c1ccc(Cl)c(Cl)c1)NCCCCCN1CCC(C(=O)Nc2ccc(Cl)cc2)CC1 | 1.92% | 0.72% | 2.78%
Cc1cc(Br)cnc1CCCCNC1=NC(=O)CN1C | 0.57% | -0.02% | 0.12%
O=C1OC2(CCN(Cc3cccc(-c4ncc[nH]4)c3)CC2)CN1CCNCc1ccccc1 | 1.81% | 1.4% | -0.76%
COc1cc2nc(C)nc(Nc3cccc(Br)c3)c2cc1OC | -0.77% | -0.52% | -0.03%
COc1ccc(-c2cccc(NC(=O)c3ccc(Cl)cc3)c2)cc1CN1CCCN(C)CC1 | 7.89% | 8.76% | 7.23%
O=C(CSc1nc2ccc([N+](=O)[O-])cc2s1)Nc1ccccc1-c1ccccc1 | -0.42% | -0.44% | -1.03%
CC12CCC(CN(CC(O)Cn3c4ccccc4c4cc(I)ccc43)C1)C2(C)C (centres undefined) | 2.02% | 2.5% | 0.07%
COC(=O)CC[C@H](NC(=O)[C@H](C)NC(=O)OC(C)(C)C)C(=O)OC | 4.67% | 0.48% | 0.89%
O=c1cc(NCCCNCc2cc(C(F)(F)F)ccc2F)[nH]c2ccccc12 | 0.7% | 0.86% | 3.1%
COCCOc1nc(N)nc2ncc(Cc3cc(OC)ccc3OC)c(C)c12 | 0.79% | 0.23% | -1.06%
COc1ccc(C2N=C(N)N=C(N)N2OCc2ccccc2)cc1OC (centres undefined) | 0.67% | 2.45% | 2.49%
Cc1cccc(CNc2nccc3[nH]c4ccccc4c23)c1 | 4.82% | 4.77% | 1.28%
OC1CCCN(Cc2ccc(-c3ccc(-c4nc5cc(F)ccc5[nH]4)cc3)cc2)C1 (centres undefined) | 9.06% | 8.43% | 6.49%
